Results: PubChem BioAssay AID1851 (National Center for Advancing Translational Sciences (NCATS), 2009)
Hit rate of the full screen: of about 16,000 compounds, about 5,100 (32%) were called active. Another 25% or so got no clear call; they are omitted. Calls come from the whole dose curve; as a rule, active = well fitted curve in the direction sought with a large enough effect; inconclusive = small, poorly fitted or top-dose-only effect, or effect the other way; inactive = no such curve, though single readings can be large or run the other way. The list shows a part of the results.
% is set by controls: 0 for no effect and ±100 for the full control effect.

Each molecule was assayed against Cytochrome P450 3A4 (Homo sapiens) (UniProt P08684) (assay: Cytochrome panel assay with activity outcomes). Settings: recombinant CYP, pro-luciferin dealkylation, luminescence, p450-cyp3a4; series mostly up to 57.1 µM.
Chain of Cytochrome P450 3A4 (Homo sapiens) (P08684 whole entry, looked up): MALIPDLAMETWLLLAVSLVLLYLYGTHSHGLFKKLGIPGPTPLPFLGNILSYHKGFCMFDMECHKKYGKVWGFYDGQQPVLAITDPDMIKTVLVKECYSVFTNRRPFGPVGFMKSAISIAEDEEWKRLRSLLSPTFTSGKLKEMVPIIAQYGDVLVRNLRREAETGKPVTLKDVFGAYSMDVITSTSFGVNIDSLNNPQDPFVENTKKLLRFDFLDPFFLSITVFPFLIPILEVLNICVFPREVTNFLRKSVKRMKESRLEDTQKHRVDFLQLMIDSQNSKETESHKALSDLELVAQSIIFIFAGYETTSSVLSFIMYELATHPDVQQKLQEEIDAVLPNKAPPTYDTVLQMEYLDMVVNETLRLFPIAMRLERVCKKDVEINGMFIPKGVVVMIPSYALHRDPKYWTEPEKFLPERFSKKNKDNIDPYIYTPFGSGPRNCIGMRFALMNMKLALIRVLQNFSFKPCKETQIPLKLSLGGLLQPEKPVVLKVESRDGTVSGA
`CCOC(=O)C(CC)(CC)C(=O)/C=C/c1ccc(Br)cc1` was tested, and the AC50 was “inactive”. For `Cc1c(O)c(=O)n(-c2ccccc2)n1C`, the AC50 was “inactive”. For `COC(=O)[C@@H]1C[C@H]1[C@@H](NC(=O)c1ccccc1)c1ccccc1`, the AC50 was “inactive”. With `COC(=O)N1CCC2(CCCN(Cc3cc(C(F)(F)F)cc(C(F)(F)F)c3)C2)CC1` the AC50 was “inactive”. With `CN(C)CCOC(=O)C1(c2ccccc2)CCOCC1` the AC50 was “inactive”. With `Cc1nc2cnc(N(C)C)nc2n(-c2ccccc2)c1=O` the AC50 was “inactive”. For `Clc1ccc2c(c1)C=Nc1c(NCc3ccccc3)ncnc1O2`, the AC50 was “inactive”. With `O=C(Cn1nnc2ccccc21)N/N=C\C=C\c1ccccc1` the AC50 was “inactive”. In the case of `Oc1ccc2ccccc2c1CN(Cc1c(O)ccc2ccccc12)C1CCCCC1`, the activity, negative = inhibition is reported as -12% [at 11.4 µM] (inactive). In the case of `COC(=O)[C@@]1(Cc2ccccc2)[C@H]2c3cc(C(=O)N(C)C)n(Cc4ccsc4Br)c3C[C@H]2CN1C(=O)c1ccccc1`, the AC50 is reported as 1.58 µM (active). In the case of `COc1cc(/C=N\NC(=O)C2C(=O)NCC2c2ccccc2)cc(OC)c1O` (stereo unspecified), the AC50 is reported as “inactive”. With `CCCS(=O)(=O)N1CCCC(C(=O)NCCN2CCC(Cc3ccccc3)CC2)C1` (stereo unspecified) the AC50 was “inactive”. In the case of `O=C(N/C(=C/c1ccc(Br)cc1)c1nc2ccccc2[nH]1)c1ccco1`, the AC50 is reported as 1.58 µM (active). For `CC(=O)NCCNc1ncnc2ccc(-c3ccoc3)cc12`, the AC50 was “inactive”. In the case of `O=P(O)(O)CCP(=O)(c1ccccc1)c1ccccc1`, the AC50 is reported as “inactive”. For `OC[C@H](S)CS`, the activity, negative = inhibition was -9.69% [at 11.4 µM] (inactive). With `Cc1cc(-c2n[nH]c(=S)o2)c(C)n1-c1ccccc1` the AC50 was “inactive”. With `COC1(OC)N=C(NC(=O)Nc2ccccc2)C2(C#N)C(c3ccccc3)C12C#N` (stereo unspecified) the AC50 was “inactive”. `COCCNc1ncncc1-c1c(C)noc1C` was tested, and the AC50 was 5.01 µM (active). With `Cc1cnc(CNc2ccnc(-c3cccc(NS(C)(=O)=O)c3)n2)cn1` the AC50 was 15.8 µM (active). `CCCc1ccc(C2C3=C(CC(C)(C)CC3=O)NC3=C2C(=O)c2ccccc23)cc1` (stereo unspecified) was tested, and the AC50 was 2.82 µM (active). With `N=C(N)CCNC(=O)[C@@H]1CCC(N)=N1` the activity, negative = inhibition was -7.02% [at 11.4 µM] (inactive). In the case of `COc1cccc(C(=O)N2N=C(c3cccc(OC)c3)CC2(O)C(F)(F)F)c1` (stereo unspecified), the AC50 is reported as 7.94 µM (active). For `O=C1CC[C@H](NC(=O)c2ccccc2)C(=O)N1`, the activity, negative = inhibition was -12.3% [at 11.4 µM] (inactive). In the case of `Cn1c(C(=O)O)c(CC(=O)NCc2cccnc2)c2ccccc21`, the AC50 is reported as “inactive”. `CN(Cc1ccco1)c1ncncc1-c1ccccc1C(F)(F)F` was tested, and the AC50 was 1.26 µM (active). For `Cc1ccc(NC(=O)c2ccc(CSc3nnc(-c4ccncc4)n3C)cc2)cc1`, the AC50 was “inactive”. With `O=C(c1cnccn1)N1CCC[C@@]2(CCN(c3cccc(-c4ccccc4)c3)C2)C1` the AC50 was 3.98 µM (active). For `CC(C)OC(=O)c1cc2c(OC[C@@H](O)CNC(C)(C)C)cccc2[nH]1`, the AC50 was “inactive”. With `CCOC(=O)C1CCCN(C(=O)c2cc3nc(-c4ccc5c(c4)OCO5)cc(C(F)(F)F)n3n2)C1` (stereo unspecified) the AC50 was 3.98 µM (active). `Cc1cc(N2CCOCC2)ccc1/C=C1\SC(=O)N(C(C)C)C1=O` was tested, and the AC50 was “inactive”. With `Cc1ccc(C(OC(=O)c2ccco2)C(=O)NC2CCCCC2)cc1` (stereo unspecified) the activity, negative = inhibition was -11.1% [at 2.29 µM] (inactive). In the case of `C1CCc2nnnn2CC1`, the AC50 is reported as “inactive”. `Cn1c(=O)cc(OCC(=O)NCc2cccnc2)c2ccccc21` was tested, and the AC50 was 12.6 µM (active). With `Cc1cc(NS(=O)(=O)c2ccc(NC(=O)CN3C(=O)c4ccccc4C3=O)cc2)nc(C)n1` the AC50 was “inactive”. `O=C(NCC1CCCO1)c1cc(-c2ccc(Cl)cc2Cl)on1` (stereo unspecified) was tested, and the AC50 was “inactive”. For `Cc1ccc(C2/C(=C(/O)c3ccc(Cl)cc3)C(=O)C(=O)N2CC2CCCO2)o1` (stereo unspecified), the AC50 was “inactive”. With `O=C(Nc1c[nH]c(=O)[nH]c1=O)Oc1ccccc1` the activity, negative = inhibition was -22.1% [at 11.4 µM] (inactive). In the case of `O=C(O)c1ccccc1C(=O)Nc1nccs1`, the AC50 is reported as “inactive”. For `O=c1c(-c2ccc(F)cc2)nc2cnc(N3CCOCC3)nc2n1C[C@H]1CCCO1`, the AC50 was “inactive”. With `c1cncc(-c2ccc3ncnc(NCCN4CCOCC4)c3c2)c1` the AC50 was 12.6 µM (active). In the case of `C[C@@H](CN1CCC(Cc2ccccc2)CC1)[C@@H](O)c1ccc(O)cc1`, the AC50 is reported as “inactive”. For `Cc1cc(C)n2nc(SCc3cc(=O)oc4ccc5ccccc5c34)nc2n1`, the AC50 was 2.24 µM (active). `N#Cc1ccccc1NC(=O)Nc1cccs1` was tested, and the AC50 was “inactive”. `Cc1ccc(NCC(=O)N/N=C\c2ccc([N+](=O)[O-])o2)cc1` was tested, and the AC50 was 25.1 µM (active). In the case of `Cc1ccc(S(=O)(=O)CC#CCOC(=O)c2ccc([N+](=O)[O-])cc2)cc1`, the AC50 is reported as 15.8 µM (active). `CCCN1C(=O)/C(=C/c2ccc(C)s2)SC1=Nc1ccc(OC)cc1` was tested, and the AC50 was 14.1 µM (active). For `CCC1CCCCN1Cc1cc(OC)c(O)c([N+](=O)[O-])c1` (stereo unspecified), the AC50 was “inactive”. For `CC(=O)NCCC(=O)Nc1sc2c(c1-c1nc3ccccc3[nH]1)CCCC2`, the AC50 was 12.6 µM (active). `COc1cc(/C=N\Nc2ccc([N+](=O)[O-])cc2)ccc1OCC(=O)Nc1ccc(C)c(C)c1` was tested, and the AC50 was 3.98 µM (active). For `C[C@H]1COC(=O)[C@H]2CCCN2C(=O)[C@@H](C)COC(=O)[C@H](Cc2ccccc2)NC1=O`, the activity, negative = inhibition was -25.7% [at 11.4 µM] (inactive). With `CCC/C=C(\CCC)C(NS(=O)(=O)c1cccs1)c1ccc(C(=O)OC)cc1` (stereo unspecified) the AC50 was 3.16 µM (active). In the case of `O=C(N1CCOCC1)N1CCN(c2ccccc2)CC1`, the activity, negative = inhibition is reported as -14.3% [at 11.4 µM] (inactive). `CN(C)CCCn1cc(C2=C(c3c[nH]c4ccccc34)C(=O)NC2=O)c2ccccc21` was tested, and the AC50 was 12.6 µM (active). With `CCn1c(COc2ccc(OC)cc2)nc2ccccc21` the AC50 was 1.26 µM (active). In the case of `CCNc1ncc2nc(-c3cccs3)c(=O)n(Cc3ccc(F)cc3)c2n1`, the AC50 is reported as 15.8 µM (active). With `C[C@]1(c2ccccc2)O[C@@H]2C[C@@H]3[C@@H]4CCC5=CC(=O)C=C[C@@]5(C)[C@]4(F)[C@H](O)C[C@]3(C)[C@@]2(C(=O)CO)O1` the AC50 was 3.16 µM (active). In the case of `Cc1noc(C)c1-c1nc(Nc2ccncc2)c2ccccc2n1`, the AC50 is reported as 0.316 µM (active). `O=S(=O)(O)CCCc1cccc2ccccc12` was tested, and the activity, negative = inhibition was -8.32% [at 11.4 µM] (inactive). For `CCO/C(C)=N/n1c2nc3ccccc3nc2c2c(=O)n(CC(C)C)c(C)nc21`, the AC50 was 28.2 µM (active). For `CC(Sc1nnc(C(C)N(C)C)n1-c1ccc(Cl)cc1)C(=O)Nc1ccc2c(c1)OCO2` (stereo unspecified), the AC50 was 0.891 µM (active). `Cc1ccc(N(C(=O)C(F)(F)F)C(C(=O)NC2CCCCC2)c2cccs2)cc1C` (stereo unspecified) was tested, and the AC50 was 6.31 µM (active). With `COc1ccc(Nc2ncnc3sc(-c4ccccc4)cc23)cc1` the AC50 was 11.2 µM (active). `CCc1c(C)sc(NC(=O)OC)c1C(N)=O` was tested, and the AC50 was “inactive”. For `COc1ccc(NC(=O)Cn2cccc2)c(OC)c1`, the AC50 was “inactive”. For `COc1cccc(-c2cc(=O)c3ccccc3o2)c1N`, the AC50 was 7.94 µM (active). In the case of `Cc1ccc2nc(NC(=O)COC(=O)c3ccc(Br)o3)sc2c1`, the AC50 is reported as 15.8 µM (active). For `O=C(CSCc1cccc(Cl)c1)NCc1ccc2c(c1)OCO2`, the AC50 was 1.12 µM (active). With `O=c1c2c(-c3cccs3)csc2ncn1-c1ccc(Br)cc1` the activity, negative = inhibition was -3.71% [at 2.29 µM] (inactive). With `Cc1noc(C)c1-c1nc(Nc2ccccc2)c2ccccc2n1` the AC50 was 6.31 µM (active). With `Cn1c(C(=O)O)c(CC(=O)NCC2COc3ccccc3O2)c2ccccc21` (stereo unspecified) the activity, negative = inhibition was -8.31% [at 11.4 µM] (inactive). With `COc1cc(Cl)c(C)cc1NC(=O)CNC(=O)Cn1cnc2ccccc2c1=O` the AC50 was “inactive”. With `CN[C@@H](c1ccncc1)[C@@H](NC)c1ccncc1` the AC50 was 5.01 µM (active). `O=S1(=O)C=C(N2CCOCC2)c2ccccc21` was tested, and the activity, negative = inhibition was -21% [at 11.4 µM] (inactive). For `Cc1ccccc1-c1nccc(NCCN2CCOCC2)n1`, the AC50 was 25.1 µM (active). With `CC(C)CNC(=S)N1CCN(C)CC1` the AC50 was “inactive”. For `Cc1ncc(CSC(=N)N)n1Cc1ccccc1`, the activity, negative = inhibition was 6.78% [at 11.4 µM] (inactive). For `Cc1ccc2cc(C)c3nnc(SCC(=O)NCc4ccco4)n3c2c1`, the AC50 was 22.4 µM (active). For `Cc1ccc2nc(Nc3nc(-c4ccccc4)cc(=O)[nH]3)nc(C)c2c1`, the AC50 was 2.51 µM (active). In the case of `Cc1ccc(S(=O)(=O)N[C@H]2COC(=O)C/C=C\[C@H](C)[C@@H](NS(=O)(=O)c3ccc(C)cc3)COC(=O)C/C=C\[C@@H]2C)cc1`, the AC50 is reported as 3.98 µM (active). With `COc1ccc(-n2c(=O)cnc3cnc(N4CCOCC4)nc32)cc1` the AC50 was “inactive”. With `Cc1cc(C)c(C#N)c(SCC(=O)C(C)(C)C)n1` the activity, negative = inhibition was -0.356% [at 2.29 µM] (inactive). In the case of `COC(=O)c1cnn(C(=O)c2cc(OC)ccc2Br)c1N`, the AC50 is reported as 28.2 µM (active). In the case of `CC(C)(C)CNC(CO)C12CC3CC(CC(C3)C1)C2` (stereo unspecified), the AC50 is reported as “inactive”. With `CCOC(=O)c1ccc(CNC(=O)C2CCCCC2C(=O)OCC(F)(F)F)o1` (stereo unspecified) the AC50 was “inactive”. For `CC(O)CN(CCC(N)=O)CCC(N)=O` (stereo unspecified), the AC50 was “inactive”. With `Cc1ccc(C(=N)c2ccccc2Cc2cccc3ccccc23)c2ccccc12` the AC50 was 3.98 µM (active). `Cc1ccc(S(=O)(=O)N(Cc2ccccc2)c2ccccc2C(=O)NCc2ccco2)cc1` was tested, and the AC50 was 2.51 µM (active). For `Fc1ccc(N2CCN(c3ccc4c(C(F)(F)F)cc(C(F)(F)F)nc4n3)CC2)cc1`, the AC50 was 10 µM (active). For `O=C(Nc1cccn2ncnc12)c1ccc(Cl)cc1Cl`, the AC50 was “inactive”. `CCC(=O)NCCNC(=O)c1c(SC)nsc1SC` was tested, and the AC50 was “inactive”. `CC(=O)Nc1ccc(-c2cc(-c3ccc(NC(C)=O)cc3)nc(-c3ccccc3)n2)cc1` was tested, and the activity, negative = inhibition was -4.31% [at 2.29 µM] (inactive). With `N#Cc1c(-c2cccs2)nc(SCC(=O)c2cccs2)[nH]c1=O` the activity, negative = inhibition was -3.29% [at 2.29 µM] (inactive). For `COc1ccc(CNc2ncncc2-c2ccc(N(C)C)cc2)c(OC)c1`, the AC50 was 0.2 µM (active). In the case of `CCOc1nc(NCCc2ccc(OC)c(OC)c2)nc(NC(C)(C)CO)n1`, the AC50 is reported as 11.2 µM (active). `O=C(O)c1cccc2cccc(-c3cccc4cccc(C(=O)O)c34)c12` was tested, and the activity, negative = inhibition was -5.55% [at 11.4 µM] (inactive).
